The target of assay [1] is Rap guanine nucleotide exchange factor 3 (Homo sapiens) (UniProt O95398). As to the kind of experiment: Confirmatory qHTS for antagonist of cAMP-regulated guanine nucleotide exchange factor 3 (EPAC1) (AID 1645880). Also: nearly all actives have a fitted effect of over 55% in size. Also: potency is read from the fitted curve at half-maximal effect.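 As to activity, negative = inhibition: plate controls were DMSO only for no effect and full effect of the ATA control for full effect.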 To be noted: EPAC1 Rap1B-BODIPY-GDP exchange, fluorescence; activity, negative = inhibition: at 115 µM (top of the series). The essentials:
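Nucleotide exchange uses 100 nM EPAC1, 250 nM RAP1B-BODIPY-GDP and 50 uM GDP, with compounds in a concentration-titration series. After 5 min at room temperature, fluorescence (480 nm ex/540 nm em) is read every 5 min for 30 min. Data are normalized to control ATA and DMSO.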

Assay [2] concerns the target Rap guanine nucleotide exchange factor 4 (Homo sapiens) (UniProt Q8WZA2). As to the kind of experiment: Confirmatory qHTS for agonist of cAMP-regulated guanine nucleotide exchange factor 4 (EPAC2) (AID 1645884).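 Also: nucleotide exchange releases bodipy-GDP from Rap1 and this lowers its fluorescence; nearly all actives have a fitted effect of over 65% in size.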 Also: potency is read from the fitted curve at half-maximal effect. As to activation: % is scaled to controls: 0 for no effect and ±100 for the full control effect.
For assay [3] the target is unchanged. Put plainly: Confirmatory qHTS for antagonist of cAMP-regulated guanine nucleotide exchange factor 4 (EPAC2) (AID 1645885). Also: nearly all actives have a fitted effect of over 25% in size. Also: potency is read from the fitted curve at half-maximal effect. As to activity change, negative = inhibition: % is scaled to controls: 0 for no effect and ±100 for the full control effect.
Assay [4] addresses Rap guanine nucleotide exchange factor 3 (Homo sapiens) (UniProt O95398). Put plainly: Counterscreen qHTS for antagonist of cAMP-regulated guanine nucleotide exchange factor 3 (EPAC1) (AID 1645888).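 Also: fluorescence loss as bound BODIPY-GDP is released from Rap1B; % of control where 0% means no effect.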 An outline of the steps:
(§1)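 Rap1B–BODIPY-GDP (250 nM) with 50 uM GDP; compounds pin-transferred to 9.74 nM–152 uM final (activator) or from 7.32 nM upwards (inhibitor). Fluorescence Ex/Em 480/540 nm read at 5 and 30 min, then after adding cAMP or buffer, at room temperature.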

Assay [5] shares this target. As to the kind of experiment: Counterscreen qHTS for agonist of cAMP-regulated guanine nucleotide exchange factor 3 (EPAC1) (AID 1645889). Also: nearly all actives have a fitted effect of over 40% in size. Also: potency is read from the fitted curve at half-maximal effect. As to activation: % of control where 0% means no effect. An outline of the steps:
as §1

Results filed as inconclusive are left out. Unmarked numbers belong to inactive results. Active and inactive are the calls of the source. Calls follow the shape of the dose curve; as a rule, active = well fitted curve in the direction sought with a large enough effect; inconclusive = small, poorly fitted or top-dose-only effect, or another doubt; inactive = no such curve, though single readings can be large; an effect the other way counts as inactive or inconclusive.

Sequence of Rap guanine nucleotide exchange factor 3 (Homo sapiens) (O95398 whole entry, looked up): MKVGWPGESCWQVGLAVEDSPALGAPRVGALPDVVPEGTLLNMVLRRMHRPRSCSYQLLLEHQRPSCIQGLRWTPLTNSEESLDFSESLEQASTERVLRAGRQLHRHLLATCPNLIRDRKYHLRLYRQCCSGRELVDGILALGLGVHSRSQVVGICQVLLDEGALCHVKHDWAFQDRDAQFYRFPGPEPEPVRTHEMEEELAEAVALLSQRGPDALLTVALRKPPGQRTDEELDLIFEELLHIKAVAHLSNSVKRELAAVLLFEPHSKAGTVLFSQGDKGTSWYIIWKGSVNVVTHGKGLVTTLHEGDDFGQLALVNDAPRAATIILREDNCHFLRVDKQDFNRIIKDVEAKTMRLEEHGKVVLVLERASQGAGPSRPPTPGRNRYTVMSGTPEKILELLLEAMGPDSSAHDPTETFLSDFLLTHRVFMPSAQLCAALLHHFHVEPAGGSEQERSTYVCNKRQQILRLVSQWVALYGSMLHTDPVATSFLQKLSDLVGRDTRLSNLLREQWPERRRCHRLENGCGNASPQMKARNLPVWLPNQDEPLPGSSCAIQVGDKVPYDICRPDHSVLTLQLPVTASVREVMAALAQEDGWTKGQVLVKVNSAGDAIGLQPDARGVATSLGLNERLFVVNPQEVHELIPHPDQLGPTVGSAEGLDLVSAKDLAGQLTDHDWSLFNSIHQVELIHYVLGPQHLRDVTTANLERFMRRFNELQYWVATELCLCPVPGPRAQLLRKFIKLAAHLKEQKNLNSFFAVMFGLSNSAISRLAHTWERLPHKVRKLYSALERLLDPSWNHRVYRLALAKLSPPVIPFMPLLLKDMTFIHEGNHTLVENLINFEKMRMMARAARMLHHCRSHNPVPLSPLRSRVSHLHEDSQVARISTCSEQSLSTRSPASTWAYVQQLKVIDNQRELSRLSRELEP
Sequence of Rap guanine nucleotide exchange factor 4 (Homo sapiens) (Q8WZA2 whole entry, looked up): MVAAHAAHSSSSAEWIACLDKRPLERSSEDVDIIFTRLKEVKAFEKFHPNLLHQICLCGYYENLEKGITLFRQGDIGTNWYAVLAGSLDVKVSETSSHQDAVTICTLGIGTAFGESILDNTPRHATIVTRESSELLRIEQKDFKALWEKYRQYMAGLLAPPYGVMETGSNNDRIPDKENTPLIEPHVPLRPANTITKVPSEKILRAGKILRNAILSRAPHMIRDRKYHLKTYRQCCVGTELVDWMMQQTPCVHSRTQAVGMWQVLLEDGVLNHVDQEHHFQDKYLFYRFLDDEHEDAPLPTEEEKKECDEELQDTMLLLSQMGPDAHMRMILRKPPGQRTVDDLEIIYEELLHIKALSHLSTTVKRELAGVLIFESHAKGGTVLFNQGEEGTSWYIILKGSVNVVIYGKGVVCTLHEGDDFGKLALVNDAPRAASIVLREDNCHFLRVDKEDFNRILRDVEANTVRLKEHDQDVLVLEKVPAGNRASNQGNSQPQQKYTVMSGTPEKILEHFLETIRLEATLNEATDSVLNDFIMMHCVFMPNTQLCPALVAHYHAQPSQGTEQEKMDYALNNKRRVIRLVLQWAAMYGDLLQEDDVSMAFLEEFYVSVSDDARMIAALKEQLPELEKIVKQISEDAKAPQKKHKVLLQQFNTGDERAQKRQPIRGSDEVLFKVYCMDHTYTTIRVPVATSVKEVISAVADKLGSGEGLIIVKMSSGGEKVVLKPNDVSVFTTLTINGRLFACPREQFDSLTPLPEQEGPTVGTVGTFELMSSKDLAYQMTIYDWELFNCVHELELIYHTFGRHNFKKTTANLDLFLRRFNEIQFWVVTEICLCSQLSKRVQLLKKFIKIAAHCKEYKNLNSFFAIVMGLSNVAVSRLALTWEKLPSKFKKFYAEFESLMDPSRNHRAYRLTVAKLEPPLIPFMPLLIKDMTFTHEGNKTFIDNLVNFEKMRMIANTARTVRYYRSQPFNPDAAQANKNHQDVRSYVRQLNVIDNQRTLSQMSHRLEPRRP

With `Cn1cc(/C=C2\SC(=S)N(NC(=O)c3ccccc3Cl)C2=O)c2ccccc21`, the Potency result in assay [1], in assay [3] and in assay [4] was “inactive” in each case. Besides, the figures for the Potency in assay [2] and in assay [5] were 100 µM (active) and 63.1 µM (active), respectively.

Consider `COc1ccc(N=Cc2c(O)n(-c3cccc(C)n3)c(=O)c3ccccc23)c(OC)c1`, for which the Potency entry in assay [1] and in assay [3] was “inactive” each time. In addition, the activation in assay [2] is -25.1% [at 17.1 µM, percent relative to cAMP agonist control]; in assay [5] it was 19.8% [at 30.8 µM]. Besides, the activity change, negative = inhibition in assay [4] is 31% [at 30.8 µM].

As for `O=[N+]([O-])c1ccc(N(c2ccccc2)c2ccccc2)cc1`, the Potency entry in assay [1] and in assay [3] was “inactive” throughout. The activation in assay [2] is 3.9% [at 17.1 µM, percent relative to cAMP agonist control]; in assay [5] it was 15.8% [at 30.8 µM]. In assay [4], the activity change, negative = inhibition is -24.8% [at 30.8 µM].

As for `Cc1ccc2[nH]cc(/C=C/c3cc[n+](C)cc3)c2c1`, the Potency entry in assay [1], in assay [3] and in assay [4] was “inactive” throughout. For the same molecule, the Potency was 112 µM (active) in assay [2] and 56.2 µM (active) in assay [5].

As for `CCN(CC)C(=O)c1ccc(/C=C/c2c[nH]c3ccccc23)[n+](C)c1`, the Potency result in assay [1] and in assay [3] was “inactive” in each case. In addition, the activation in assay [2] was 6.96% [at 17.1 µM, percent relative to cAMP agonist control]. Moreover, the activity change, negative = inhibition in assay [4] is 70% [at 30.8 µM]. Further, the Potency in assay [5] is 15.8 µM (active).

For the molecule `Cc1ccc2c(c1C)OC(=O)CC2c1ccccc1` (stereo not given), the Potency result in assay [1], in assay [2], in assay [3], in assay [4] and in assay [5] was “inactive” throughout.

In the case of `Cc1ccc(N=Cc2sc(O)c3ccccc23)c(C)c1`, the Potency result in assay [1] and in assay [3] was “inactive” in each case. In addition, the activation is -3.2% [at 17.1 µM, percent relative to cAMP agonist control] in assay [2] and 10.3% [at 30.8 µM] in assay [5]. In addition, the activity change, negative = inhibition in assay [4] is -0.317% [at 30.8 µM].

Take `O=c1oc2cc(O)ccc2cc1-c1nnc(Nc2ccccc2F)s1`: the Potency entry in assay [1] and in assay [4] was “inactive” each time. The Potency in assay [2] is 14.1 µM (active); in assay [3], 3.38 µM (active); in assay [5], 3.55 µM (active).

`COc1ccc(-c2nc(N/N=C(\C)c3ccc(O)cc3)c3ccccc3n2)cc1`: the Potency entry in assay [1] and in assay [3] was “inactive” throughout. The activation in assay [2] is -0.683% [at 17.1 µM, percent relative to cAMP agonist control]; in assay [5], 22.7% [at 30.8 µM]. For the same molecule, the activity change, negative = inhibition in assay [4] is 8.99% [at 30.8 µM].

Take `O=c1oc2cc(O)ccc2cc1-c1nc2c(s1)CCc1ccccc1-2`: the Potency result in assay [1], in assay [3], in assay [4] and in assay [5] was “inactive” throughout. Further, the Potency in assay [2] is 100 µM (active).

With `COc1ccc(CN(C(=O)c2cccs2)c2ccccc2)cc1`, the Potency entry in assay [1] and in assay [3] was “inactive” in each case. For the same molecule, the activation in assay [2] was 16.8% [at 17.1 µM, percent relative to cAMP agonist control]; in assay [5], 12% [at 30.8 µM]. In assay [4], the activity change, negative = inhibition was -5.93% [at 30.8 µM].

Take `CCCN1C(=O)c2cccc3c(N4CCCCC4)ccc(c23)C1=O`: the Potency entry in assay [1], in assay [3] and in assay [4] was “inactive” each time. The results for the Potency in assay [2] and in assay [5] were 100 µM (active) and 39.8 µM (active), respectively.

On to `O=C(O)c1cccc(-c2ccc(/C=c3/sc4nc5ccccc5n4c3=O)o2)c1`, for which the Potency entry in assay [1], in assay [2], in assay [3], in assay [4] and in assay [5] was “inactive” in each case.

Consider `CCOc1ccccc1NC(=O)CSc1nccn1-c1cccc(C)c1`, for which the Potency entry in assay [1], in assay [2], in assay [3], in assay [4] and in assay [5] was “inactive” throughout.

As for `CC(C)CCn1c(Oc2ccccc2F)nc2c1c(=O)n(C)c(=O)n2C`, the Potency entry in assay [1], in assay [2], in assay [3], in assay [4] and in assay [5] was “inactive” in each case.

With `N#CC1=C(N)OC2=C(CC/C2=C\c2ccccc2)C1c1ccccc1` (stereo not given), the Potency entry in assay [1], in assay [3], in assay [4] and in assay [5] was “inactive” each time. Further, in assay [2], the Potency was 112 µM (active).

Turning to `CN(Cc1cccs1)c1nc(-c2cccnc2)nc2ccccc12`, the Potency entry in assay [1] and in assay [3] was “inactive” throughout. The activation in assay [2] was 12.1% [at 17.1 µM, percent relative to cAMP agonist control]; in assay [5], 51% [at 30.8 µM]. For the same molecule, in assay [4], the activity change, negative = inhibition was -10.3% [at 30.8 µM].

For the molecule `CC(C)n1cc(/C=C/c2cc[n+](C)cc2)c2ccccc21`, the Potency entry in assay [1], in assay [3] and in assay [4] was “inactive” throughout. Besides, the values for the Potency in assay [2] and in assay [5] were 112 µM (active) and 56.2 µM (active), respectively.

Turning to `CCOC(=O)c1sc2nc3c(SCC(=O)O)cc(C(=O)c4cc(F)ccc4O)cn3c(=O)c2c1C`, the Potency in assay [1] is 9.53 µM (active). The Potency entry in assay [2], in assay [3], in assay [4] and in assay [5] was “inactive” throughout.

Regarding `N#C/C(=C\c1ccc(N2CCOCC2)o1)c1nc2ccccc2[nH]1`, the Potency entry in assay [1], in assay [3] and in assay [4] was “inactive” in each case. For the same molecule, the Potency was 112 µM (active) in assay [2] and 39.8 µM (active) in assay [5].

As to `C(=C(c1ccccc1)c1ccccc1)c1ccccn1`, the Potency entry in assay [1], in assay [2], in assay [4] and in assay [5] was “inactive” each time. In assay [3], the Potency was 84.9 µM (active).

On to `CN1/C(=C/C=C(C#N)C#N)C(C)(C)c2ccccc21`, for which the Potency result in assay [1] and in assay [3] was “inactive” throughout. Also, the activation is -11.9% [at 17.1 µM, percent relative to cAMP agonist control] in assay [2] and -347% [at 30.8 µM] in assay [5]. The activity change, negative = inhibition in assay [4] is 214% [at 30.8 µM].
